# This is a sample that favours compounds with a hit; in the whole collection about 19% have one here.
# DT40 TDP1 no CPT – qHTS for Inhibitors of human tyrosyl-DNA phosphodiesterase 1 (TDP1): qHTS in cells in absence of CPT. AID 686978, 2013. DT40 Tdp1-/- hTDP1 cells, no CPT, ATP luminescence, 48 h. Potency, µM (doses to about 46.2 µM), for inactives: top-dose activity change, negative = growth inhibition, hits mostly inhibitors. 420,000 compounds, 15% hits; also: potency is read from the fitted curve at half-maximal effect; nearly all actives have a fitted effect of over 55% in size
#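 A cellular qHTS used chicken DT40 cells lacking endogenous Tdp1 but carrying stably transfected human TDP1. Compounds were applied without camptothecin, and cell growth kinetics were judged by ATP-dependent luminescence after ≥48 hr.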
# HT1080NT lethal – kills 2HG-producing HT-1080-NT fibrosarcoma cells; Potency, µM (highest dose often 46.1 µM), for the others: at the top dose activity, negative = less viability, usual class: cytotoxic; HT-1080-NT fibrosarcoma viability, CellTiter-Glo ATP luminescence, 48 h; 360,000 compounds, 1.6% hits;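 also: NT is the 2HG producing partner of a matched IDH1 knockdown line; potency is read from the fitted curve at half-maximal effect; 0% = DMSO-treated cells and -100% = media-only wells without cells; nearly all actives have a fitted effect of over 55% in size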
#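 Viability by CellTiter-Glo luminescence after 48 h compound exposure at 37C of HT-1080-NT cells (750/well, RPMI, 5% FBS). % activity scaled between DMSO wells and medium-only wells, then curve-fitted and categorized by curve class.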
# IL-1B inflam inh – inhibitors of inflammasome signaling (IL-1 beta secretion); THP-1 LPS/ATP IL-1B secretion, AlphaLISA, 16 h; hits give low values; activity change, % at 57.5 µM; 360,000 compounds, 4.7% hits; AID 743279; in the data active = activity change below about -50%; inconclusive = mostly about -30% to -49%
#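 THP-1 cells pretreated 1 hr with compounds (up to 57.5 uM final), then stimulated with LPS (250 ng/mL final) plus ATP (1.25 mM final); secreted IL-1B measured by AlphaLISA after 16 hr, decreased signal indicating inhibition.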
# DT40 TDP1 CPT – DT40-hTDP1 cell growth loss with CPT. chicken DT40 Tdp1-/-;hTDP1 cells + 20 nM CPT, ATP luminescence, 48 h. Potency, µM (titrated, usually from 46.2 µM), for inactives: at the highest dose activity change, negative = growth inhibition, usual class: inhibitors. 420,000 compounds, 12% hits. AID 686979; also: potency is read from the fitted curve at half-maximal effect; nearly all actives have a fitted effect of over 55% in size
#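 Chicken DT40 Tdp1-/- cells complemented with human TDP1, 400 cells/well, exposed to compounds plus 20 nM camptothecin for at least 48 h at 37 C; viability read as ATP content by CellTiter-Glo luminescence.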
# HT1080 IDH1KD tx – kills HT-1080 cells with IDH1 knockdown | Potency, µM (series often up to 46.1 µM), for inactives: at the highest dose activity, negative = toxicity, usual class: cytotoxic | 360,000 compounds, 2% hits | HT-1080 IDH1 knockdown viability, ATP luminescence, 48 h;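 also: potency is read from the fitted curve at half-maximal effect; 0% = DMSO wells and -100% = cell-free medium wells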
#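 % activity derives from luminescence (CellTiter-Glo), normalised to DMSO and no-cell wells. HT-1080-IDH1KD cells, 750/well, had 48 h compound exposure at 37 °C.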
# * = called active by the depositor; ? = inconclusive; . = no result given; ! = not active in a repeat; [ ] = another dose, or the depositor's remark. Unless noted, calls follow the shape of the dose curve; as a rule, active = well fitted curve in the direction sought with a large enough effect; inconclusive = small, poorly fitted or top-dose-only effect, or another doubt; inactive = no such curve, though single readings can be large; an effect the other way counts as inactive or inconclusive. Unless noted, % is scaled to controls: 0 for no effect and ±100 for the full control effect.
SMILES,DT40 TDP1 no CPT,HT1080NT lethal,IL-1B inflam inh,DT40 TDP1 CPT,HT1080 IDH1KD tx
CCCC1NC(=O)c2cccnc2-n2c1nc1ccc(C)cc1c2=O (configuration not stated),-20%,0%,-18,15%,1%
CCOC(=O)C(Cc1ccccc1)c1ccnc2ncnn12 (configuration not stated),-1%,15%,34,3%,20%
O=C(CCC1CCCCC1)NCCN1C2=NC[C@@H](Cc3ccccc3)N2C[C@H]1Cc1ccc(O)cc1,16µM*,-18%,0,16µM*,-16%
COc1ccc(S(=O)(=O)Nc2cccc(-c3ccc(N4CCCC4)nn3)c2)c(OC)c1,-51%,.,.,?,.
COc1ccc(C2CC2/C(=N/O)c2ccccc2)cc1 (configuration not stated),18µM*,9%,?,23µM*,-12%
COc1ccc(NC(=O)CSc2nnc(-c3cccnc3)s2)cc1,-3%,10%,-6,0%,1%
CNC(=S)N1CCc2cc(OC)c(OC)cc2C1COc1ccc(OC)cc1 (configuration not stated),?,-5%,0,-2%,-3%
CCOc1ccc(NC(=O)c2cc(C)nc3c2c(C)nn3-c2ccc(C)cc2)cc1,-26%,.,.,?,.
Cc1nn(-c2ccccc2)c(C)c1C(=O)OCC(=O)Nc1ccccc1F,-18%,-22%[9.24 µM],-15,?,?
CN1CCC(=O)N(CCSc2ccc(Br)cc2)CC1,?,2%,-19,-13%,-3%
CCC1CCCCN1CCCNC(=O)CN1C(=O)CSc2ccc(S(=O)(=O)N3CCC(C)CC3)cc21 (configuration not stated),23µM*!,-6%,-20,?,3%
COCc1cccc(-c2csc(C(NC(C)=O)c3ccccc3)n2)c1 (configuration not stated),-16%,10%,5,-24%,13%
COc1ccc(C(=O)NCCc2csc(-c3ccc(Cl)cc3)n2)c(OC)c1,23µM*,.,.,?,.
Cc1ccccc1OCc1n[nH]c(=S)n1-c1ccccc1,8%,25%,15,2%,2%
COc1ccc(NS(=O)(=O)c2ccc3c(c2)OCCO3)cc1OC,5.8µM*,-25%,-1,7.3µM*,?
CCOc1ccc(CNC(=O)c2cc3c(=O)n(C)c4ccccc4c3s2)cc1,2.6µM*,.,.,9.2µM*,.
CCOC(=O)C1CCCN(C(=O)CCc2nnc(-c3ccc(C(C)=O)s3)o2)C1 (configuration not stated),-1%,-1%,4,10%,8%
O=C(c1cccs1)N(Cc1cc2ccccc2[nH]c1=O)c1ccccc1,10µM*,15%,-16,13µM*,-2%
CC(C)c1ccc(NS(=O)(=O)c2ccc3nc(-c4ccccc4)[nH]c3c2)cc1,?,.,.,15µM*,.
CCC1CCCCN1c1nc(-c2cccc(OC)c2O)nc2ccccc12 (configuration not stated),?,-25%,-8,?,-6%
O=C(N/N=C/c1ccc2c(c1)OCO2)c1ccc(COc2cccc3cccnc23)cc1,26µM*,?,-18,?,?
S=C1NC[C@H](Cc2ccccc2)N1CCCCC1CCCCC1,26µM*,?,-1,?,-17%
CCCCCCOc1ccccc1C(N)=O,16µM*,.,.,?,.
O=C(C[C@@H]1C/C=C\CC[C@@H](Cc2ccc(F)cc2)C(=O)OC[C@@H](Cc2ccccc2)NC1=O)NCCO,?,16%,11,15µM*,7%
CCN(CC)C(=O)Cn1cc(SCC(=O)Nc2ccccc2F)c2ccccc21,26µM*,.,.,?,.
SMILES,DT40 TDP1 no CPT,HT1080NT lethal,IL-1B inflam inh,DT40 TDP1 CPT,HT1080 IDH1KD tx
Cc1ccc(-c2csc(=Nc3ccccc3)n2Cc2ccc3c(c2)OCO3)cc1C,6.5µM*,.,.,?,.
COc1ccc(F)cc1-c1cc(C(=O)NCc2cccc(Cl)c2)[nH]n1,-28%,4%,-19,?,3%
COc1cc(NC(=O)C[n+]2ccc(C(=O)c3ccccc3)cc2)cc(OC)c1,13µM*,1%,-21,23µM*,-2%
Cc1ccc(S(=O)(=O)N(CC(=O)NCc2ccco2)Cc2ccc(F)cc2)cc1,-19%,13%,-10,-15%,2%
NC(=O)c1cc(-c2csc(NCCc3ccccc3)n2)ccc1O,?,-29%,-23,?,-22%
CCOc1ccc(-n2ccn(CC(=O)NCCc3ccccc3)c(=O)c2=O)cc1,-15%,-7%,9,-10%,-5%
CC(=O)N1CCN(c2ccc(NC(=O)c3ccc(Cl)c([N+](=O)[O-])c3)cc2)CC1,-15%,11%,-52*,?,15%
O=C(NCc1ccccc1)C(c1ccco1)N1CCN(c2ccccc2F)CC1 (configuration not stated),?,15%,-59*,?,10%
Cc1ccc(-n2c(Cl)c(Cl)nc(Cl)c2=O)cc1,0.92µM*,2.6µM*,-97*,0.29µM*,2.9µM*
N#Cc1c(N)n(-c2ccccc2)c(=O)c2cc([N+](=O)[O-])ccc12,?,7%,4,?,13%
Cc1ccc(NC(=O)CCn2c(=O)c3cccn3c3ccccc32)cc1C,18µM*,-22%,61,?,-12%
Nc1c(C(=O)NCc2ccc(Cl)cc2)sc2nc(-c3ccc(F)cc3)ccc12,21µM*,.,.,18µM*,.
O=C(Nc1cccc(NC(=O)c2ccc(-c3cccc(Br)c3)o2)c1)c1ccco1,11µM*,-44%,-59*,16µM*,?
O=c1ccsc2ccccc12,2%,-13%,1,7%,-8%
CN(Cc1ccc(C(C)(C)C)cc1)C(=O)c1ccc2c(=O)n3c(nc2c1)CCC3,21µM*,7%,8,21µM*,2%
CCCCOc1cc(NCc2ccccc2)c2ncn(C(C)C)c2c1,21µM*,-27%,27,23µM*,?
CNc1sc(C(=O)c2ccccc2F)c(N)c1-c1nc2ccccc2s1,?,0%,20,?,-11%
Cc1cccc(NC(=O)COC(=O)CCc2c[nH]c3ccccc23)c1C,?,-6%[9.24 µM],-4,?,4%
O=C(COC(=O)Cc1ccc(Br)cc1)NCc1ccc(F)cc1,-4%,18%,7,-1%,?
Cc1nn(C)c(C)c1NC(=O)COc1ccccc1C#N,-14%,2%,10,11%,6%
CCn1nnc2cc(C(=O)Nc3ccc(Cl)cc3C)ccc21,-15%,.,.,2%,.
COc1cc2nc(N(C)C)nc(N)c2cc1OC,26µM*,-27%,0,?,?
CC(NC(=O)/C(=C\c1ccco1)NC(=O)c1ccccc1Br)C(=O)O (configuration not stated),-3%,-6%,-7,12%,1%

# Source: PubChem BioAssay (National Center for Advancing Translational Sciences (NCATS))
